High-throughput results from PubChem BioAssay.
Shown are actives, neighbours in structure and some others; about 4.7% of the full set was active somewhere.
TRHR enhancer: TRH receptor (human) allosteric enhancement | 360,000 compounds, 0.66% hits | AID 493056 | enhancement, % at 2 µM | P34981 | TRHR cells, fluo-8 calcium fluorescence, EC20 TRH enhancement; in the data active means enhancement above about 30%; further: 0% is about no effect
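TRHR-expressing cells loaded with fluo-8 calcium dye were read kinetically (ex 480/em 530) during compound addition, then stimulated with an EC20 of TRH (10 nM final). Enhancement of the Gq-mediated intracellular calcium response was scored.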
TRHR ag: agonists of human TRH receptor; activation, % at 2 µM; TRHR cells, calcium flux fluo-8, FDSS agonist mode; 360,000 compounds, 0.18% hits; AID 493084; further: 0% is about no effect
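TRHR-expressing cells loaded with fluo-8 calcium dye; 23 nL library compound pin-transferred, kinetic FDSS fluorescence (Ex 480/Em 530) recorded about 180 s for agonist-induced calcium release, before a 10 nM TRH EC20 addition for potentiator mode.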
D1 antagonist: human D1 dopamine receptor antagonism. P21728. HEK293 TREx D1 cells, calcium flux, dopamine EC80; stronger effect = lower value. activity change, negative = inhibition, % at 10 µM. 360,000 compounds, 3.2% hits. AID 504652; in the data active means activity change below about -30%; further: on the % scale 0 is the no-effect control and ±100 the full control effect
Target sequence (P21728 whole entry, looked up): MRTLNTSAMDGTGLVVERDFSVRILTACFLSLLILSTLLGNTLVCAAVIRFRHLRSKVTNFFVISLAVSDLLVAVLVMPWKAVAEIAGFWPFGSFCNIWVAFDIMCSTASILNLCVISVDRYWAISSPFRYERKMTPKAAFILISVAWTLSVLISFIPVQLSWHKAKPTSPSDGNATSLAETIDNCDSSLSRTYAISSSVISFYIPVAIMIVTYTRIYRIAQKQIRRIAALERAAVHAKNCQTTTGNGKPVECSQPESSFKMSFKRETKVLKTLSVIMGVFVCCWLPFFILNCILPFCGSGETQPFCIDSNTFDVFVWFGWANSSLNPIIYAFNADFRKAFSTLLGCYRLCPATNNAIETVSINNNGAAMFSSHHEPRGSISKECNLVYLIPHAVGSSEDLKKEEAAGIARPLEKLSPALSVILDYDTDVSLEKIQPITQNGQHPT
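HEK293 T-REx cells expressing inducible, force-coupled D1 receptor; no-wash Ca dye, 30–90 min RT. Cmpd → 180 s read at 1 Hz → EC80 DA → 180 s read.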
D1 PAM: potentiators of human D1 dopamine receptor; 360,000 compounds, 0.036% hits; AID 504651; HEK293 TREx D1 cells, calcium flux, dopamine EC20 potentiation; potentiation, % at 10 µM; P21728; in the data active means potentiation above about 30%; further: 0% is about no effect
D1 ag: human D1 receptor agonism; HEK293 T-REx D1 cells, calcium flux, agonist mode; activation, % at 2 µM; 360,000 compounds, 1% hits; further: 0% is about no effect
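Agonism was scored from calcium flux recorded over 180 s (1 read/s) after pintool compound addition, following a 10-cycle baseline. Cells were inducible force-coupled HEK293 TREx D1, plated overnight at 30 C and loaded with no-wash calcium dye.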
An asterisk follows results filed as active; . = no result shown. Unless noted, no stated cut-off is given here; in the data, active means activation above about 30%; inactive means the rest.

SMILES	TRHR enhancer	TRHR ag	D1 antagonist	D1 PAM	D1 ag
COc1ccc(C(=O)N(C)CCCC2CCCC2)cc1OC1CCN(C(C)C)CC1	3	0	-47*	-3	17
CN(C)c1nc(OCCOC(=O)c2ccccc2)nc(N(C)C)n1	-1	2	0	-1	31*
Cc1ccc(OCCn2c(COc3ccc(Cl)cc3)nc3ccccc32)cc1	9	5	-18	-6	47*
CSc1ccc(CN2CCN(C(C)C)C(CCO)C2)cc1 (configuration not stated)	-3	-1	-35*	0	0
O=C(N/N=C/c1cccnc1)c1ccc2c(c1)OCO2	-1	0	-35*	-3	3
CC1=C(C(=O)Nc2ccccc2)C(c2cccnc2)n2nc(SCc3ccccc3F)nc2N1 (configuration not stated)	-3	-1	-3	1	11
COc1cccc(CCc2nnc(N)s2)c1	-6	1	-8	-4	0
CCCCNC(=S)N(Cc1ccco1)Cc1cc2cc3c(cc2[nH]c1=O)OCCO3	2	1	-46*	-5	-1
S=C(NCc1ccc(Cl)cc1Cl)NC1CCCCC1	-11	2	-33*	-8	30*
COc1ccc(S(=O)(=O)Nc2ccc(-c3cn4c(C)csc4n3)cc2)cc1	2	-1	-72*	-4	1
CN(C)/C=C1\C=C2C(=O)c3ccccc3N2C1=O	31*	249*	-62*	2	335*
Clc1ccc(OCCCCN2CCCCC2)cc1	-2	0	-39*	-5	26
COC(=O)c1scc(-c2ccc(C)cc2)c1S(=O)(=O)Nc1cc(C)c(Cl)cc1OC	3	0	-10	-6	11
O=C(COc1ccccc1[N+](=O)[O-])N1CCN(S(=O)(=O)c2ccccc2)CC1	3	0	-95*	-11	2
Cc1ccc(C)c(Cn2c3ccccc3c3cnn(CC(=O)NCCCN4CCOCC4)c(=O)c32)c1	-5	0	-30*	-4	3
Cc1cc(C)cc(-n2cnc3cc(C(=O)NC4CCCCCC4)ccc32)c1	-3	0	-5	5	-1
CNC(=S)N1CCN(c2ccc(Cl)c(Cl)c2)CC1	-1	1	-31*	-7	10
CC1=C(C(=O)Nc2ccccc2)C(c2cccnc2)n2nc(SCc3ccccc3Cl)nc2N1 (configuration not stated)	-4	1	-35*	-1	-1
CCCNC(=O)CSc1nc2nc(C)c(Cc3ccccc3Cl)c(C)n2n1	6	0	1	0	-1
COc1cc(OC)cc(-c2c(-c3cccs3)c3cc(Br)ccc3n2C)c1	-2	0	.	-6	-1
Cc1ccc(-n2nc(C(=O)Nc3cccc(C#N)c3)c3c4ccccc4n(C)c3c2=O)cc1	3	-1	13	3	-1
COc1ccc([C@H]2CC(=O)C=C(c3ccc(NC(C)=O)cc3)C2)cc1OC	6	0	.	-3	0
O=C(Nc1ccc(Oc2cccc(C(F)(F)F)c2)nc1)c1ccccc1	2	4	-22	-2	15
CSC1=N/C(=C\c2ccccc2C)C(=O)S1	32*	1	5	3	3
Cc1ccc(C(=O)NCCN2CCOCC2)cc1	0	0	13	-3	-1
SMILES	TRHR enhancer	TRHR ag	D1 antagonist	D1 PAM	D1 ag
CC(C)CC(=O)NCC(c1ccc2c(c1)OCO2)N1CCN(c2ccccc2F)CC1 (configuration not stated)	-4	0	17	0	6
O=C(c1cccc(F)c1)N1CCN(Cc2c[nH]c3ccccc23)CC1	-2	1	-55*	-5	1
C=CCc1cccc(/C=N/n2cnnc2)c1O	32*	0	-9	-6	12
Cc1ccc(SCc2c(C(=O)N/N=C/c3ccoc3)nnn2-c2nonc2N)cc1	-10	0	-45*	-18	3
CC(C)CCNC(=S)Nc1ccc(Br)cc1	-2	1	-33*	-13	13
Cc1ccc(-c2nc(CS(=O)(=O)CC(=O)NCCc3ccccc3)c(C)o2)cc1	8	0	-1	-1	1
CSc1ncccc1C(=O)Nc1ccc(S(=O)(=O)NC2=NCCCCC2)cc1	-10	0	-54*	-4	3
Cc1ccc(SCc2c(C(=O)N/N=C/c3ccccc3)nnn2-c2nonc2N)cc1	-12	1	-10	-13	3
COc1ccc2nc(NC(=O)c3ccc(S(=O)(=O)N4CCC(C)CC4)cc3)sc2c1	-2	0	-9	0	4
COc1cccc(OCCn2cc(/C=N/NC(=O)c3ccncc3)c3ccccc32)c1	14	0	-14	-3	3
Cc1nc(N2CCc3ccccc3C2)[nH]c(=O)c1Cc1ccccc1	1	-2	-44*	-6	3
Cc1ccc(C)c(OCC(=O)OCC(=O)Nc2c(C)nn(-c3ccccc3)c2C)c1	-6	0	-2	-4	6
CCCc1nc2ccccc2n1CCOc1ccccc1	-7	0	-49*	-21	21
COc1ccc(NC(=O)N2CCN(c3cccc(C(F)(F)F)c3)CC2)cc1OC	-5	0	-6	-10	14
COc1ccc(Cc2nnc(NC(=O)CSc3ccccc3)s2)cc1OC	-2	0	56	0	10
CN1CCN(S(=O)(=O)c2ccc(NC(=O)c3ccc(Br)s3)cc2)CC1	0	1	-46*	-16	14
Cc1ccc2cccc(OCCCOc3ccccc3F)c2n1	-6	-1	-49*	-14	6
c1ccc(-c2nc(N3CCCCC3)nc3ccccc23)cc1	-2	-1	10	18	7
CCC(=O)Nc1nnc(S(=O)(=O)N2CCc3ccccc32)s1	21	3	8	-4	0
COc1ccc(OC)c(/C=N/N=C(\N)c2nonc2N)c1	-5	0	-30*	-3	1
CCCCn1c(CN2CCN(C(=O)OCC)CC2)nc2c1c(=O)n(C)c(=O)n2C	-5	1	31	-1	1
Cc1nn(C)cc1CNC(=O)COc1ccc(Cl)cc1Cl	9	2	-33*	-6	8
